Screening data from PubChem.
BAZ2B inh – qHTS Assay for Inhibitors of BAZ2B; AID 504333, 2011; AlphaScreen BAZ2B-H3K14Ac peptide displacement; Potency, µM (highest dose often 114 µM), for inactives: at the highest dose activity change, negative = inhibition, usual class: inhibitors; 4.4% of 360,000 active; Bromodomain adjacent to zinc finger domain protein 2B (Homo sapiens), Q9UIF8; further: on the % scale 0 is the no-effect control and ±100 the full control effect; nearly all actives have a fitted effect of over 60% in size
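Protein-peptide AlphaScreen: BAZ2B 50 nM, b-H3K14Ac 50 nM, 1x PBS pH 7.4 + 0.01% Tween-20. Preincubation 30 min RT; cpd 30 min RT (top 110 uM); beads 20 min RT, light-protected.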
Sfp PPTase inh – qHTS Assay for Inhibitors of Bacillus subtilis Sfp phosphopantetheinyl transferase (PPTase); 4'-phosphopantetheinyl transferase ffp (Bacillus subtilis), Q9F4F7; Biochemical Sfp PPTase activity, qHTS; Potency, µM, for the others: largest response in the series, negative = inhibition, most hits filed as inhibitors; 3.5% of 310,000 active; AID 1490, 2009;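 further: the enzyme is Sfp with the accession as filed and its product quenches rhodamine fluorescence; 0% = enzyme reaction without inhibitor and -100% = no enzyme wells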
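With Hepes-Na pH 7.6 buffer containing 10 mM MgCl2, Sfp (15 nM) modified BHQ-2-YbbR (12.5 uM) using rhodamine-CoA (5 uM). Two reads 30 minutes apart at 525/598 nm yielded each well's rate.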
JMJD2A Tudor – qHTS Assay for Inhibitors of JMJD2A-Tudor Domain | AlphaScreen JMJD2A-Tudor / H3K4me3 peptide binding | Potency, µM (top dose mostly 114 µM), inactives show at the top dose activity change, negative = inhibition, usual class: inhibitors | Lysine-specific demethylase 4A (Homo sapiens), O75164 | 4.4% of 390,000 active; further: on the % scale 0 is the no-effect control and ±100 the full control effect; nearly all actives have a fitted effect of over 50% in size
Target sequence (O75164 whole entry, looked up, the tested form may be a part): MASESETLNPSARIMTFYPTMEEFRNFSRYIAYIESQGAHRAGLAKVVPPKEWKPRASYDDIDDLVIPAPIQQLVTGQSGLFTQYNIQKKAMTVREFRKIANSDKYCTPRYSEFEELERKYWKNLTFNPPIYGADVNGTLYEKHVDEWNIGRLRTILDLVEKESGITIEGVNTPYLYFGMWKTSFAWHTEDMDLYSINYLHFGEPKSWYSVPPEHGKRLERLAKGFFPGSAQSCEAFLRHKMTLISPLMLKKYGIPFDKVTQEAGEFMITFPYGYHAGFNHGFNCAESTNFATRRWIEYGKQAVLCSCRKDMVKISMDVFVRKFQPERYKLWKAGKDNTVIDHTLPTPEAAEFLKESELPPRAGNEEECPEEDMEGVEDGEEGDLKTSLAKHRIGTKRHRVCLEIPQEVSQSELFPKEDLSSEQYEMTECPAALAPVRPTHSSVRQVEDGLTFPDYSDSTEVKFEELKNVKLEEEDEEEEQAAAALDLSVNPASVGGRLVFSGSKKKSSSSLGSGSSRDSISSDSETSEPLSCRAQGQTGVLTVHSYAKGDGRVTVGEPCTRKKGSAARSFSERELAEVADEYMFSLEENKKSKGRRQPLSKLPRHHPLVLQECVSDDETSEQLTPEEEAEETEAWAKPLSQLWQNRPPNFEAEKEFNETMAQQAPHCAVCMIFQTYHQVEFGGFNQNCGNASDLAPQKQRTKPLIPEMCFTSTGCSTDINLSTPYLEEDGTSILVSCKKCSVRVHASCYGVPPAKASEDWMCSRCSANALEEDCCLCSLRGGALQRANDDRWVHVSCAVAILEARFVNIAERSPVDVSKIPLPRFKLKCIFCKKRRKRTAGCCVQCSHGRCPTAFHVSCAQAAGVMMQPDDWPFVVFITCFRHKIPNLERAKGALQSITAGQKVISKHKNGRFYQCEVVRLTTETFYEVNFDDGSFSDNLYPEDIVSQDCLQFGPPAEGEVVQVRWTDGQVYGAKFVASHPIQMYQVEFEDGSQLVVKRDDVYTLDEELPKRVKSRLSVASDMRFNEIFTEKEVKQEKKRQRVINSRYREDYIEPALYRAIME
G9a inh – qHTS Assay for Inhibitors of Histone Lysine Methyltransferase G9a | G9a H3K9 monomethylation, AlphaScreen, 2 h | Potency, µM (titrated, usually from 102 µM), inactives show top-dose activity, negative = inhibition, hits mostly inhibitors | 8.8% of 350,000 active | AID 504332, 2011; further: on the % scale 0 is the no-effect control and ±100 the full control effect; nearly all actives have a fitted effect of over 75% in size
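Signal arises when biotinylated H3K9 peptide, once monomethylated, bridges streptavidin donor and antibody-captured acceptor beads. Enzyme at 20 nM was preincubated 15 min with test compounds; peptide 500 nM and SAM 20 uM then reacted for 2 h.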
HP1b binding inh – HTS for Inhibitors of HP1-beta Chromodomain Interactions with Methylated Histone Tails | AlphaScreen HP1-beta / biotin-H3K9me3 peptide binding | Potency, µM (highest dose often 114 µM), for inactives: at the highest dose activity change, negative = inhibition, usual class: inhibitors | 0.56% of 390,000 active | AID 540317, 2011; further: nearly all actives have a fitted effect of over 70% in size
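Compound inhibition of the preformed complex between 50 nM HP1-beta and 50 nM biotinylated H3K9me3 peptide was read by AlphaScreen. Buffer was PBS pH 7.4 with 0.01% Tween-20. Incubations ran 30 min at room temperature, with 10 ug/mL donor/acceptor beads.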
An asterisk follows results filed as active; ? = inconclusive; · = not tested or not shown; [ ] = another dose, or the depositor's remark. The list is not random: actives were taken first. Their share in the collection is about 12%. The call rests on the fitted dose curve; in most records, active means well fitted curve in the direction sought with a large enough effect; inconclusive means small, poorly fitted or top-dose-only effect, or another doubt; inactive means no such curve, though single readings can be large; an effect the other way counts as inactive or inconclusive. Potency means the concentration at half of the fitted maximal effect.

SMILES	BAZ2B inh	Sfp PPTase inh	JMJD2A Tudor	G9a inh	HP1b binding inh
CCc1n[nH]c(=S)n1/N=C/c1ccccn1	50µM*	50µM*	7.9µM*	5%[0.501 µM]	?
Cn1cccc1/C=N/n1c(-c2ccc(Cl)cc2Cl)n[nH]c1=S	45µM*	-10%	79µM*	?	-13%
COc1ccc(CC(=O)OCC(=O)N(C)C2CCS(=O)(=O)C2)cc1OC (centres undefined)	12%	·	-5%	-18%[59 µM]	22%
Cc1c(Cl)cccc1NC(=S)N(CCCN1CCOCC1)Cc1cccs1	-7%	-8%	-20%	17%	-4%
O=C(CN1C(=O)NC2(CCCCC2)C1=O)Nc1ccc(N2CCCCC2)cc1	·	·	-34%	·	-23%
CN1CCc2c(sc3c2C(=O)NC(c2ccc(-c4cccc(Cl)c4)o2)N3)C1 (centres undefined)	40µM*	50µM*	50µM*	·	?
COC(=O)c1ccccc1S(=O)(=O)N(CCCN1CCOCC1)Cc1cccs1	50µM*	4%	7.9µM*	7.9µM*	?
CCc1cc(C(=O)Nc2cc(S(=O)(=O)N3CCOCC3)ccc2N2CCN(CC)CC2)sc1C	·	·	-22%	·	4%
O=C(c1cccc(NS(=O)(=O)c2ccccc2)c1)N1CCCC1	-16%	11%	-9%	?	23%
C#CC(C)OC(=O)c1nnc2c3ccccc3n(COC)c2n1 (centres undefined)	·	9%	·	·	·
COc1cc(OC)c(NC(=O)c2c(C)oc3ncn(C)c(=O)c23)cc1Cl	-4%	·	-14%	1%[59 µM]	21%
O=C(N/N=C/C=C/c1ccc([N+](=O)[O-])cc1)c1cccs1	50µM*	-30%	-30%	40µM*	25%
COc1ccc(N2CC(NC(=O)c3c(F)cccc3Cl)CC2=O)cc1OC (centres undefined)	-8%	·	-13%	-4%[59 µM]	9%
Cc1ccc(NC(=O)c2ncn(CCCNCc3ccccc3)n2)cc1C	·	·	-5%	·	51%
O=C1CC2(CCCCC2)Oc2ccc(Cl)cc21	·	·	8%	·	53%
O=C(Cc1ccc(S(=O)(=O)N2CCOCC2)s1)NCC(=O)Nc1ccccc1Br	-30%	·	-3%	2%[0.501 µM]	37%
Cc1ccc(CN(C(=O)COc2ccc(Cl)cc2Cl)C2CCS(=O)(=O)C2)o1 (centres undefined)	-15%	·	?	-27%[59 µM]	-8%
CCCNc1ncc2c(=O)[nH][nH]c(=O)c2n1	·	·	20µM*	·	3%
COc1cc(C(=O)NNC(=O)CCOc2cccc(Br)c2)cc(OC)c1OC	-1%	·	1%	-28%[2.33 µM]	31%
CC(C)(C)OC(=O)N1CC23CC(c4ccc(F)cc4)C(CC2S1(=O)=O)O3 (centres undefined)	·	23%	-8%	·	21%
CC(C)OCCOc1ccc2oc(-c3ccco3)cc(=O)c2c1	56µM*	8%	?	-3%[59 µM]	?
COc1ccc(NC(=O)CSc2nnnn2-c2ccccc2F)cc1	-9%	20%	-11%	?	20%
CCOc1ccccc1NC(=O)N1CCc2c(sc(C)c2CC)C1c1ccccc1 (centres undefined)	-11%	·	-22%	-1%[59 µM]	30%
CCCn1c(SCc2ccc(Cl)cc2)nc2c1c(=O)[nH]c(=O)n2C	-9%	8%	-3%	50µM*	9%
C=CCNC(=O)/C(C#N)=C/c1c(C)nn(-c2ccccc2)c1Cl	-2%	79µM*	-13%	-26%[59 µM]	46%
N=C(N)S/C=C\C(=O)O	·	7.9µM*	·	25µM*	·
CC(C)c1cc(Nc2cccc(O)c2)cc(C(C)C)c1O	32µM*	22µM*	·	?	·
